# Results: PubChem BioAssay (EPA / NIEHS)
# Records with an inconclusive call do not appear. Activity calls are given as the source filed them. How the source made its calls: active means hit-call score of the fitted dose curve at least 0.9, where 1 is the maximum; inconclusive means response in the unintended direction; inactive means score below 0.9.
# Test: ATG_XTT_Cytotoxicity: Cytotoxicity Assessment in the Attagene TRANS-FACTORIAL HepG2 Assay (AID 2283584);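 on AC50: cells exposed to compound for 24 h before reading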
# Protocol: ATG_XTT_Cytotoxicity is a cell-based, single-readout assay that uses HepG2, a human liver cell line, with measurements taken at 24 hours after chemical dosing in a 24-well plate.ATG_XTT_Cytotoxicity is one of one assay component(s) measured or calculated from the ATG_XTT_Cytotoxicity assay. It is designed to make measurements of cell number, a form of viability reporter, as detected with […] signals by XTT cytotoxicity assay technology.Data from the assay component ATG_XTT_Cytotoxicity was analyzed into 1 assay endpoint. This assay endpoint, ATG_XTT_Cytotoxicity, was analyzed in the positive analysis fitting direction relative to DMSO as the negative control and baseline of activity. Using a type of viability reporter, loss-of-signal activity can be used to understand changes in the viability. Furthermore, this assay endpoint can be referred to as a primary readout, because the performed assay has only produced 1 assay endpoint. To generalize the intended target to other relatable targets, this assay endpoint is annotated to the cell cycle intended target family, where the subfamily is cytotoxicity.
# Human liver HepG2 cells are transiently transfected with multiple reporter transcription units (MRTUs) in 6-well plates using FuGene 6 reagent (Roche; 3 ml FuGene/1 mg DNA). The MRTU constructs are regulated by a cis-regulating element (promoter). […] A major difference between the CIS and TRANS system is that in CIS activities of endogenous TFs are measured, whereas the TRANS assay evaluates changes in activities of exogenous, chimeric NR-Gal4 proteins. […] At the end of 24 hour incubation, total RNA was isolated using TriZol reagent (Invitrogen). The isolated RNA is then reverse-transcribed using oligo(dT) primer and Mo-MLV reverse transcriptase (Invitrogen) with DNAse I (Ambion) treatment for 30 min. The one-tenth of the produced cDNA was amplified by PCR using Taq DNA polymerase (Invitrogen) and two reporter sequence-specific primers. The PCR products were fluorescently labeled by primer extension with 6-arboxyfluorescein (6-FAM) 5'-labeled reporter sequence-specific primer (2 min at 95 C, 20 s at 68 C and 10 min at 72 C) and these products were digested with 5U of HpaI (New England Biolabs) for 2h at 37 C. The fragments were purified using Qiaquick PCR columns (Qiagen), analyzed on an ABI 3130xL genetic analyzer (Applied Biosystems) with peak positions identified by using a set of X-rhodamine (ROX)-labeled MapMarker1000 molecular weight standards (BioVentures). The raw capillary electrophoresis data was processed using Attagraph software (Attagene).
Compound,outcome,AC50
CC(=O)OCCC(C)C,inactive,–
O=C(NS(=O)(=O)/C=C/c1ccccc1)c1ccc(F)cc1Cl,inactive,–
CC(C)=CCC/C(C)=C\CO,inactive,–
CC1(C)C(=O)N(Br)C(=O)N1Br,inactive,–
COC(=O)c1c(Cl)c(Cl)c(C(=O)OC)c(Cl)c1Cl,inactive,–
CCOC(=O)CC(CC(=O)OCC)(OC(C)=O)C(=O)OCC,inactive,–
Cn1c(=O)cc(Oc2ccc(F)cc2F)c2cnc(NCC(C)(C)O)nc21,inactive,–
O=C(CCCCCCCCc1cccnc1)N1CCC(C=C(c2ccccc2)c2ccccc2)CC1,–,33.8 µM (active)
CCCCCCCCCCCCc1ccccc1,inactive,–
CC(C)CC(C)(O)C#CC(C)(O)CC(C)C (stereo not given),inactive,–
Oc1ccc2c(c1)-c1ccccc1C2,inactive,–
CCOCCOCCOCCO,inactive,–
C[C@](N)(Cc1ccc(O)c(O)c1)C(=O)O,inactive,–
O=C(O)c1cccc(N(Cc2cccnc2)c2ccc(OC(F)F)c(OC(F)F)c2)c1,inactive,–
CC(C)CCCCCCCOC(=O)CCCCC(=O)OCCCCCCCC(C)C,inactive,–
CCCCCCCCCCCCCCCO,inactive,–
Nc1cccc(N)c1,inactive,–
O=C1CCCCCN1,inactive,–
CC(O)CN(CCN(CC(C)O)CC(C)O)CC(C)O (stereo not given),inactive,–
CCCCCCc1ccc(O)cc1O,inactive,–

Compound,outcome,AC50
Clc1nc(Cl)c(Cl)c(Cl)c1Cl,inactive,–
C=CC(=C)CCC=C(C)C,inactive,–
CC(=O)OC[C@H]1O[C@@](COC(C)=O)(O[C@H]2O[C@H](COC(C)=O)[C@@H](OC(C)=O)[C@H](OC(C)=O)[C@H]2OC(C)=O)[C@@H](OC(C)=O)[C@@H]1OC(C)=O,inactive,–
O=C1OC(=O)C2C3C=CC(C3)C12 (stereo not given),inactive,–
COC(=O)c1ccccc1O,inactive,–
O=P(OC(CCl)CCl)(OC(CCl)CCl)OC(CCl)CCl,inactive,–
COc1ccc(-n2nc(C(F)F)cc2-c2ccc(S(C)=O)cc2)cc1 (stereo not given),inactive,–
CC/C(=C\C(=N/O)C(N)=O)C(C)[N+](=O)[O-] (stereo not given),inactive,–
Cc1ccc(C)c(O)c1,inactive,–
CCC(C)(C)C(=O)O[C@H]1C[C@@H](C)C=C2C=C[C@H](C)[C@H](CC[C@@H]3C[C@@H](O)CC(=O)O3)[C@H]21,inactive,–
Nc1nc2ncc(CNc3ccc(C(=O)N[C@@H](CCC(=O)O)C(=O)O)cc3)nc2c(=O)[nH]1,inactive,–
O=c1n(CC2CO2)c(=O)n(CC2CO2)c(=O)n1CC1CO1 (stereo not given),inactive,–
C1N2CN3CN1CN(C2)C3,inactive,–
O=C(OC[C@H]1O[C@@H](OC(=O)c2cc(O)c(O)c(OC(=O)c3cc(O)c(O)c(O)c3)c2)[C@H](OC(=O)c2cc(O)c(O)c(OC(=O)c3cc(O)c(O)c(O)c3)c2)[C@@H](OC(=O)c2cc(O)c(O)c(OC(=O)c3cc(O)c(O)c(O)c3)c2)[C@@H]1OC(=O)c1cc(O)c(O)c(OC(=O)c2cc(O)c(O)c(O)c2)c1)c1cc(O)c(O)c(OC(=O)c2cc(O)c(O)c(O)c2)c1,inactive,–
CN(C)c1ccc(N=NS(=O)(=O)O)cc1,inactive,–
Cn1c(=O)c2c(ncn2C)n(C)c1=O,inactive,–
Cc1[nH]cnc1C[C@H]1CCc2c(C)c3ccccc3n2C1=O,inactive,–
C=CCCCCCCCCC(=O)O,inactive,–
O=C(O)c1cc(N=Nc2ccc(S(=O)(=O)Nc3ccccn3)cc2)ccc1O,inactive,–
COCCOCCOCCOC,inactive,–
